Results taken from the supplement of paper PMC11732987, “Enantioselective OTUD7B fragment discovery through chemoproteomics screening and high-throughput optimisation” (Communications Chemistry, 2025).

What was measured:
Assay in all cases: log2 ratio of Biotin-Ahx-Ub-VS probe labelling (fragment/DMSO); higher = less target engagement (more negative = stronger competition), active = hit call of the paper (q ≤ 0.05, log2 ratio ≤ -1)
Settings in all cases: compound concentration: 200 uM; treatment time: 3 h
USP19 = target: T1, USP19 (UniProt O94966)
T1 sequence (whole entry): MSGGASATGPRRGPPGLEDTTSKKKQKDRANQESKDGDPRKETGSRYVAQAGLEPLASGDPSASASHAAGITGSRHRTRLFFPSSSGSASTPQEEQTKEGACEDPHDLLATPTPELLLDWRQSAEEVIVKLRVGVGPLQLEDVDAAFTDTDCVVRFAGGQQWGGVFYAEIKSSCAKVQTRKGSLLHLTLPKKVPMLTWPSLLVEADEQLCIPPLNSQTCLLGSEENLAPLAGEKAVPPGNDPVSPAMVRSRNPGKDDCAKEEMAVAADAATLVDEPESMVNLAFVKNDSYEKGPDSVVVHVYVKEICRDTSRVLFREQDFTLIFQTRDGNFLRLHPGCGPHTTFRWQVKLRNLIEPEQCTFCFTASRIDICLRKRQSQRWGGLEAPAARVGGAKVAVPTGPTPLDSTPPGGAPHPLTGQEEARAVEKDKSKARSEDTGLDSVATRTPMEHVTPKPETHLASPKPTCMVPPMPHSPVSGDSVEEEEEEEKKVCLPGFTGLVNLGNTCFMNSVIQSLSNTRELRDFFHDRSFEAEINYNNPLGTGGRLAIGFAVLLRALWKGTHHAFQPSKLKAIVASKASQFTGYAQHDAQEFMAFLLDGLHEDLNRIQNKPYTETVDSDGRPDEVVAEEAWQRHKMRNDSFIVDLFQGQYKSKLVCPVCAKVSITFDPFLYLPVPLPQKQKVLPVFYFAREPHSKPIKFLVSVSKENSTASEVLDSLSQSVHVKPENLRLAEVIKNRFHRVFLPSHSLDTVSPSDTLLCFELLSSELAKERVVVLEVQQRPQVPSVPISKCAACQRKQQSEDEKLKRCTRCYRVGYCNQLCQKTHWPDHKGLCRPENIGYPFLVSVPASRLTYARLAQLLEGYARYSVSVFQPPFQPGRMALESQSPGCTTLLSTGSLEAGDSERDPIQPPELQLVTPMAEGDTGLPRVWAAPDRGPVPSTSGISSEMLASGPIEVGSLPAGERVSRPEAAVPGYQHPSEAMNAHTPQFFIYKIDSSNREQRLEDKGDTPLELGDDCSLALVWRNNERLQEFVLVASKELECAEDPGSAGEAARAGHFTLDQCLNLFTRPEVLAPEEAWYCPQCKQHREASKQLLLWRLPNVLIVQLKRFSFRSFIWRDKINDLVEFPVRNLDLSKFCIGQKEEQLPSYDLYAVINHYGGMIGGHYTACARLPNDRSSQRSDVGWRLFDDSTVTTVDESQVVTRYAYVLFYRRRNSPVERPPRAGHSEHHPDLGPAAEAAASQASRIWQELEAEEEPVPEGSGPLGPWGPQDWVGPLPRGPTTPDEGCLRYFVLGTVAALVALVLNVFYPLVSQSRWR
Method in brief: (§1)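 HEK293T lysate, 495 µg per sample in Tris/CHAPS/IGEPAL buffer with protease inhibitors, was treated in triplicate with fragment at 200 µM or vehicle for 3 h and then with Biotin-Ahx-Ub-VS at 0.5 µM final for 1 h. Labelled DUBs were NeutrAvidin-enriched, digested with LysC and trypsin, and run by diaPASEF LC-MS/MS. Spectronaut label-free quantities were global-median-normalised, and values are average log2 fragment/vehicle ratios by unpaired t-test on proteins with ≥2 unique peptides.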

USP22 = target: T2, USP22 (UniProt Q9UPT9)
T2 sequence (whole entry): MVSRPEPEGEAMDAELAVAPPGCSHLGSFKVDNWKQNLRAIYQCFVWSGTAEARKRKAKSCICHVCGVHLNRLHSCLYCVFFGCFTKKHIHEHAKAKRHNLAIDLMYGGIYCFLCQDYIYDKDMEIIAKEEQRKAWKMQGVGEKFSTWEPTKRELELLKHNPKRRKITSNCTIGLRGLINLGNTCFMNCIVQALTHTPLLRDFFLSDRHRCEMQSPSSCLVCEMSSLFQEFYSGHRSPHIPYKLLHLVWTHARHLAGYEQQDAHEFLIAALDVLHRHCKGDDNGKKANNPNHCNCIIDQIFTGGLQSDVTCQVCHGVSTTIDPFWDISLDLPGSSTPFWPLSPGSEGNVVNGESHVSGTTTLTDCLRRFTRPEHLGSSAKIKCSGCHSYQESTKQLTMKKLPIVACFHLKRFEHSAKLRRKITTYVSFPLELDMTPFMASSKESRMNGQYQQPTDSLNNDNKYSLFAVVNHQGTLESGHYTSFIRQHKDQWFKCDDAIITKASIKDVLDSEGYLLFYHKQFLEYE
Method in brief: as §1

USP24 = USP24 (UniProt Q9UPU5)
Method in brief: as §1

USP25 = target: T3, USP25 (UniProt Q9UHP3)
T3 sequence (whole entry): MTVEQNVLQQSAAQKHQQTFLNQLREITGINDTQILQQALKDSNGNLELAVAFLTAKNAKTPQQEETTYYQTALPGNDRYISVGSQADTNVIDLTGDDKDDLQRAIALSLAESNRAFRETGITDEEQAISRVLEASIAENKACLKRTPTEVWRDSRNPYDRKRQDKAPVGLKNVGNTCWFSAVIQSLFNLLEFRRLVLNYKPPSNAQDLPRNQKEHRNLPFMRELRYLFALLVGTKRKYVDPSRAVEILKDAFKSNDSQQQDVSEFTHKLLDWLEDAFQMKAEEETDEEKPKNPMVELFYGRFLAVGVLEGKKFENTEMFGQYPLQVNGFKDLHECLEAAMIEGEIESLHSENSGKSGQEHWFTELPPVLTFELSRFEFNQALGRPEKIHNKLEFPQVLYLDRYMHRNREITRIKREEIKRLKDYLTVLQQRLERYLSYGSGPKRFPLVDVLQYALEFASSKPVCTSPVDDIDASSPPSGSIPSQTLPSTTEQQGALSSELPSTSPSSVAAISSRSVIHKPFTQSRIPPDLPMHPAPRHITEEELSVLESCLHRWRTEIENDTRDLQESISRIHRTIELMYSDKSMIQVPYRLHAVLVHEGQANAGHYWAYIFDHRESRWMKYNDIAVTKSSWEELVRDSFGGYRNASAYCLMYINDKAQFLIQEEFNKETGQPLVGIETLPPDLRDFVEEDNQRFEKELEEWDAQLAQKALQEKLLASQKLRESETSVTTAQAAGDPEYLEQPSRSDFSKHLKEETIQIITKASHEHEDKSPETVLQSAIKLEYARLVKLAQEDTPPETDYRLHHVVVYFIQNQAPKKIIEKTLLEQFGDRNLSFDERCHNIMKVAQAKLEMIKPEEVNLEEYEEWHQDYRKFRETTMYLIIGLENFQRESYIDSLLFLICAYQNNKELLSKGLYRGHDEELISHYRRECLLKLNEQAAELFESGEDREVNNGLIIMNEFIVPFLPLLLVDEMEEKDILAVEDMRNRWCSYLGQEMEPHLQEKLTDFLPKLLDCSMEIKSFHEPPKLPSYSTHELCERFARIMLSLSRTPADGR
Method in brief: as §1

USP28 = target: T4, USP28 (UniProt Q96RU2)
T4 sequence (whole entry): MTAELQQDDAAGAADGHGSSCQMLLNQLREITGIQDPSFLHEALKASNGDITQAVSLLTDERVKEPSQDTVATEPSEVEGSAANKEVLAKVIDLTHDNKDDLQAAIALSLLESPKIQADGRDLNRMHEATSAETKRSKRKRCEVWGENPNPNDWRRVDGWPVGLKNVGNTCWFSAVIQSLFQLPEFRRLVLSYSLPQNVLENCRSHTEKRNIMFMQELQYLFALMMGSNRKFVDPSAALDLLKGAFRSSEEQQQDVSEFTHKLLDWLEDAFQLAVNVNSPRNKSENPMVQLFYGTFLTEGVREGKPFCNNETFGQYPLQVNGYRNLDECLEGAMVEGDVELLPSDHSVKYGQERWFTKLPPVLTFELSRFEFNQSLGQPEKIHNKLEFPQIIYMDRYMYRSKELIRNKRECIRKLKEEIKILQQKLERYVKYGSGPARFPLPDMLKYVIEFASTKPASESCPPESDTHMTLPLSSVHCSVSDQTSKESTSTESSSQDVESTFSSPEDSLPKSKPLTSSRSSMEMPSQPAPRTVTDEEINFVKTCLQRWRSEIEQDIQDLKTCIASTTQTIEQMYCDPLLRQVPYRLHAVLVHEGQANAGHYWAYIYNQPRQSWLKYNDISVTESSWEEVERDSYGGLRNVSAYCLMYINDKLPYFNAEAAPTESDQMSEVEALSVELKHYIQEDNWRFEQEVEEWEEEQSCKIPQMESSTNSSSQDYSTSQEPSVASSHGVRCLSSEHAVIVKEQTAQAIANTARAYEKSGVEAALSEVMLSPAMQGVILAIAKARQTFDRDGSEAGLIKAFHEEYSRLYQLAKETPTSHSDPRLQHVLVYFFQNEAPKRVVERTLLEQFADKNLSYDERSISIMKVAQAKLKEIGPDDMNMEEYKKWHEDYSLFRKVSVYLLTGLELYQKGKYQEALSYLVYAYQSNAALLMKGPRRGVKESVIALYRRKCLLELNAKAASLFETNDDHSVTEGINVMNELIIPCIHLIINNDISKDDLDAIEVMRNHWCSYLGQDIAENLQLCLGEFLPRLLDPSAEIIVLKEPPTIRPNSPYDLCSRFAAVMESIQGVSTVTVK
Method in brief: as §1

Measured: log2 ratio of Biotin-Ahx-Ub-VS probe labelling

Sequence of USP24 (Q9UPU5 whole entry): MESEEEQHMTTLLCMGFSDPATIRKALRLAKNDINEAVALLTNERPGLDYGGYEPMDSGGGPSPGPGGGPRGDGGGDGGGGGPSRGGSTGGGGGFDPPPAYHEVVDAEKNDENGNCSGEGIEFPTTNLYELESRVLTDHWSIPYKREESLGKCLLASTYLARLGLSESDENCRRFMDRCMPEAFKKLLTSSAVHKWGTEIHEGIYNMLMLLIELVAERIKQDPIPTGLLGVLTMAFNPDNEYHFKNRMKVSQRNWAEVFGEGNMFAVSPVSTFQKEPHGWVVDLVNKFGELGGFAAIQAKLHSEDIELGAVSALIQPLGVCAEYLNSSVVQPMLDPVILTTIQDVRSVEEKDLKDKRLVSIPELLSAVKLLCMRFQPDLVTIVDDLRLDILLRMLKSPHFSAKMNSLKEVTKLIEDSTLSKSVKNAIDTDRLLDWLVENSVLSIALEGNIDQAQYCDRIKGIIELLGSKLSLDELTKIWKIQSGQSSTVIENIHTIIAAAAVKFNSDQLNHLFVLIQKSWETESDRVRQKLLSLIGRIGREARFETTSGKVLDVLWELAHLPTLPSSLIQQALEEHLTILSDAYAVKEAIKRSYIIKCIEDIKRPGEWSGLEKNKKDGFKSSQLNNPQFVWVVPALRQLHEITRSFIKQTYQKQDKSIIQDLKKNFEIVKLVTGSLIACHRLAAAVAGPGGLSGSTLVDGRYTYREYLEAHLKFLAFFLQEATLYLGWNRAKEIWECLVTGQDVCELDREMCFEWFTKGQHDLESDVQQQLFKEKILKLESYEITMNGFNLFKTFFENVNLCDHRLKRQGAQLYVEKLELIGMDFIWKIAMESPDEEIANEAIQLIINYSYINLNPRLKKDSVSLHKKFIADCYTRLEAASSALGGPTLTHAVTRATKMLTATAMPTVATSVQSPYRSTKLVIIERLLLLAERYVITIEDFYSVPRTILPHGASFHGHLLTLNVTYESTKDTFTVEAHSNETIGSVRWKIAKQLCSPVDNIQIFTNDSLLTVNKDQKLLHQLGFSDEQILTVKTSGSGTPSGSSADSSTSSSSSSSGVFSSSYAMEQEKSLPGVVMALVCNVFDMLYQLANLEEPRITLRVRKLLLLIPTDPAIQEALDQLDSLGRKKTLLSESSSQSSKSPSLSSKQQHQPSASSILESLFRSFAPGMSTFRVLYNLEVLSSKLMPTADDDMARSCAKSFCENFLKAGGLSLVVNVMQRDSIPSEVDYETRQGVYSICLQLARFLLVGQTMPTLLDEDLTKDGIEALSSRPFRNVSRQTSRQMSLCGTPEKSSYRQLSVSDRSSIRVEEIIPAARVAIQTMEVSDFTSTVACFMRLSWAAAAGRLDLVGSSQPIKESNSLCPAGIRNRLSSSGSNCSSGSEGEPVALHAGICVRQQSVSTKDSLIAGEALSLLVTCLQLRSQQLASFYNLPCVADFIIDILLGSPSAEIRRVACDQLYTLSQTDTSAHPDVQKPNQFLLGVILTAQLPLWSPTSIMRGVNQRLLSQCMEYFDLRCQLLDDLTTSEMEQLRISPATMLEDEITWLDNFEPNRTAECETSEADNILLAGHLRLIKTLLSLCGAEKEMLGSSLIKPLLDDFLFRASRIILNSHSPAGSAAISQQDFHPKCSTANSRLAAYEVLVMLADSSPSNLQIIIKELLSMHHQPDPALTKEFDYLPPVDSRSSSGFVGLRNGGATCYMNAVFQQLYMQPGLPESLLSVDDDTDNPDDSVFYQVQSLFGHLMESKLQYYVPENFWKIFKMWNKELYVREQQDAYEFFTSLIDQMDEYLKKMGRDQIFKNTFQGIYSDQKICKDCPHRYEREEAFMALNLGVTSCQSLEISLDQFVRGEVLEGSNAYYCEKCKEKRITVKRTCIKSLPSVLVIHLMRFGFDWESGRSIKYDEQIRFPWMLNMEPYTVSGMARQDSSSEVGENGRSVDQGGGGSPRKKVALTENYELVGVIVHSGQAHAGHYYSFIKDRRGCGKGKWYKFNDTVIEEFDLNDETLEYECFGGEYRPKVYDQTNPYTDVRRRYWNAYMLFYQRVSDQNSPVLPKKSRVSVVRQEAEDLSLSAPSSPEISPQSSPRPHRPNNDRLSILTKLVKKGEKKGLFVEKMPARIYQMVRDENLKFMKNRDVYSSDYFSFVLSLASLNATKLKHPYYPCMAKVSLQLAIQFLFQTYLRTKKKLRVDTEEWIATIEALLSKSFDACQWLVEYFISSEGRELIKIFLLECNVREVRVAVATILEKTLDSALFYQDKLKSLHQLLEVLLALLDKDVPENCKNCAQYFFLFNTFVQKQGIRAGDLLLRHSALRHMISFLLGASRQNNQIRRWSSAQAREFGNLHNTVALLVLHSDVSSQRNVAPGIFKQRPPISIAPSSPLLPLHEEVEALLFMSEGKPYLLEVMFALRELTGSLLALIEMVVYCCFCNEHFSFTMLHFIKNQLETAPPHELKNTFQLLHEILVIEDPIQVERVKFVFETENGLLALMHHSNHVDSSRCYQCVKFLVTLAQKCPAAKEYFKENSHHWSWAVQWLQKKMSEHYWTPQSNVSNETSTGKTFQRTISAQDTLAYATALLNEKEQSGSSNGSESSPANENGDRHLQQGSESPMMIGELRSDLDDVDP

C[C@@H](NC(=O)CCl)c1cccc(C#N)c1
inactive: USP19 -0.157 | USP22 0.031 | USP24 -0.254 | USP25 -0.569 | USP28 -0.723
